# Hits are enriched below; roughly 3.6% of the tested compounds scored in any of these assays.
# Pf apPOL inh = Pf-apPOL DNA polymerase inhibition. inhibition, % at 10 µM. 210,000 compounds, 0.25% hits. Recombinant Pf-apPOL, molecular beacon fluorescence, 1.5 h. AID 1794808
# mHTT-CaM PPI inh = disrupts binding of mutant huntingtin to calmodulin. P42858. AlphaScreen His-mHTT/GST-CaM binding, luminescence. inhibition, % at 15 µM. 190,000 compounds, 3.6% hits. AID 1671202;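 note: 0% = both proteins with DMSO and 100% = one protein alone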
# * hit, by the source's call; x = not tested or not shown; + = active, no number; ! = not confirmed by another sample. Cut-off read from the data, not from the text of the source: active = inhibition above about 50%; inactive = the rest.
SMILES,Pf apPOL inh,mHTT-CaM PPI inh
Cc1ccc(S(=O)(=O)N2CCC(=O)N([C@H](COCc3ccc(Cl)cc3Cl)Cc3ccccc3)CC2)cc1,-4,-10
COc1ccc(CCNc2oc(COc3ccc(OC)cc3)nc2C#N)cc1,4,-5
Cc1c(-c2ccc(/C=C3\SC(=N)NC3=O)o2)ccc([N+](=O)[O-])c1C,2,41
O=C(NCc1ccnc(N2CCSCC2)c1)Nc1ccccc1,1,3
CCSC1=C(C#N)C2(CCN(C)CC2)C(C#N)C(=O)N1 (configuration not stated),0,2
Cc1ccccc1N1CCN(C(=O)c2ccc(Cl)c(Cl)c2)C(C)C1=O (configuration not stated),-3,8
COc1cccc(-c2nc(C=Nc3ccccc3Br)c(O)o2)c1,-4,7
CC(=O)N1c2ccccc2NC2=C(C(=O)CC(C)(C)C2)C1c1ccc([N+](=O)[O-])o1 (configuration not stated),1,2
CCN(CC)C(=O)CSc1nc2n[nH]c(C)c2c(=N)n1-c1ccc(Oc2ccccc2)cc1,-3,13
Cc1ccc(N(CC(=O)N2CCC(C)CC2)S(C)(=O)=O)cc1,-16,-3
CCC(=O)N1N=C(c2ccc(C)cc2)CC1c1cc2cc(OC)ccc2nc1Cl (configuration not stated),6,-1
CC(NC(=O)C1CCN(c2cnn(Cc3ccccc3)c(=O)c2)CC1)c1ccccc1 (configuration not stated),-6,2
O=[N+]([O-])c1ccccc1CN1CCC(O)CC1,-8,-5
CCC(C)(C(=O)NC1CCCCC1)N(CC1CCCO1)C(=O)Cc1c[nH]c2ccccc12 (configuration not stated),-2,58*
COc1cc(C=Nc2ccc(C)c(C)c2)ccc1O,3,19
COc1cccc(CC(=O)N2CCC(c3noc(-c4cccc(OC)c4)n3)CC2)c1,5,-1
CSc1ccccc1N1C(=O)C2CC(C)=C(C)CC2C1=O (configuration not stated),-1,-7
O=C(NC1CCCCCC1)C1CCc2nc(N3CCN(C(=O)C4CCC4)CC3)sc2C1 (configuration not stated),0,5
Cc1ccc2[nH]c3c(c2c1)CCC3O (configuration not stated),-4,78*
Cc1ccc(-c2ccc(N)cc2)o1,-1,55*
Cc1ccc(CNC(=O)N2CCc3nc4cc(-c5ccccc5Cl)[nH]n4c(=O)c3C2)cc1,4,53*
O=c1ccc(-c2noc(-c3ccccn3)n2)c[nH]1,0,-2
O=C(O)CN1C(=O)C(=Cc2ccccc2O)SC1=S,0,17
CCOc1ccc(CNc2ccc3c(c2)ncn3C(C)(C)C)cc1,5,30
CN(C)c1ccc(-c2noc(-c3ccc(Br)cc3)n2)cc1,-1,79*
SMILES,Pf apPOL inh,mHTT-CaM PPI inh
O=C1CC(c2cccs2)CC2=C1C(c1coc3ccccc3c1=O)Nc1ccccc1N2 (configuration not stated),-4,54*
C(=C\c1ccco1)/c1nc2ccccc2[nH]1,-3,49
O=[N+]([O-])c1ccc(-c2csc(Nc3cc(Cl)cc(Cl)c3)n2)cc1,0,2
CCC1=NN(C(=O)Cc2ccc(OC)cc2)C(O)(C(F)(F)F)C1 (configuration not stated),2,-9
COc1ccc(C2CC(c3ccccc3OC)n3nc(N)nc3N2)cc1 (configuration not stated),-4,2
O=C(COc1ccc(Cl)cc1)Nc1cccc(-c2nc3ncccc3o2)c1,-7,50*!
COc1ccc(S(=O)(=O)NCCC2CCN(C(=O)c3ccccc3)CC2)cc1Cl,0,23
Clc1ccc(CSc2nc(NCc3ccco3)c3ccccc3n2)cc1,-8,25
COc1cc2c(cc1OC)C(COc1ccc(F)cc1)N(C(=O)Cc1ccc(F)cc1)CC2 (configuration not stated),-3,61*
COc1cc(C(=O)NCCC(=O)NCC(OC)OC)cc(OC)c1OC,-4,-1
OC[C@@H]1[C@@H](c2ccccc2)C(c2ccccc2)=NN1c1ccccc1,-4,-21
O=C(NCCN1CCN(c2cccc(C(F)(F)F)c2)CC1)C1(n2cccc2)CCCCC1,-5,97*
O=C(CSc1nnc(-c2ccco2)c(-c2ccco2)n1)Nc1ccc2c(c1)OCO2,-3,75*
CCc1ccc2cc(-c3ccc(Cl)cc3)cn2c1,-2,59*
COc1ccc(C)c2sc(NS(=O)(=O)c3ccc(C)cc3)nc12,-2,0
O=C1CCC(OCc2ccccc2)CCN1[C@H](CSc1ccccc1)Cc1ccccc1 (some centres not stated),-4,53*
Cc1nc2c(C(=O)NCc3ccccc3)cnn2c(C)c1Cc1ccc(Cl)cc1,-9,35
COC(=O)c1cc(OC)c(OC)cc1[N+](=O)[O-],-4,x
COc1ccc(OCC(=O)N2CCC3(CC2)Nc2cc(C)ccc2-n2cccc23)cc1,4,54*
CCOC(=O)c1c(NN=Cc2ccccc2O)n[nH]c1C,-2,x
O=C(Nc1cccc(F)c1)N1CCC2(CC1)Nc1cc(F)ccc1-n1cccc12,-1,87*
COc1ccc(OCC(=O)N2CCCC2c2nc(-c3cccc(C)c3)no2)cc1 (configuration not stated),1,15
CCOc1ccc(Cl)cc1/C=C1/C(=O)ON=C1C,-9,30
Cc1cc(C)nc(SCc2c(C(=O)NCc3cccs3)nnn2-c2ccccc2)n1,-7,-14
Fc1ccccc1-n1nnnc1SCc1ccc(Br)cc1,26,-89
SMILES,Pf apPOL inh,mHTT-CaM PPI inh
COCCN=C1Nc2ccccc2NC12CCCN(C(=O)CCc1c[nH]c3ccccc13)C2 (configuration not stated),-3,71*
COC1N(c2ccccc2)N=C(c2ccccc2)N1c1ccccc1 (configuration not stated),x,13
O=C(Nc1cccn2c(C3CCC3)nnc12)c1ccccn1,-8,61*
COc1ccccc1NC(=O)c1c(NCc2cccnc2)sc2c1CCC2,-17,74*
Cc1cc(C)c(S(=O)(=O)N2CCCC(C)(C(=O)NCc3ccc(F)cc3)C2)c(C)c1 (configuration not stated),-4,91*
O=C1NCCc2c1[nH]c1ccc(C#Cc3ccccc3)cc21,-31,97*
CCc1nnc(NC(=O)c2c(OC)cccc2OC)s1,3,1
O=C(CSc1ccccn1)Nc1ccc(Br)cc1,3,-12
Cc1cc(NS(=O)(=O)c2ccc(Oc3ccc([N+](=O)[O-])cc3)cc2)no1,-6,0
CCCC1(CO)CCCN1C(=O)c1ccc2[nH]ccc2c1 (configuration not stated),-5,-1
CCN(C)c1ccc(/C=C(\C#N)c2[nH]nc(N)c2C#N)cc1,-3,29
